Experimental data: PubChem BioAssay AID540257 (Southern Research Specialized Biocontainment Screening …, 2011)
The campaign covered roughly 1,800 compounds. About 15 (0.8%) were called active. Only a sample is shown. Measured potencies and affinities stand elsewhere. Values without a mark were called inactive. The rule behind the calls is not given here.

test: antiviral activity against H1N1 influenza, dose response, cell-based, strain KY136 (AID 540257); settings: H1N1 KY136 influenza antiviral cell assay, % inhibition; series mostly up to 40 µM; inhibition: at the top concentration

Row | SMILES | inhibition [%]
1 | CC(=O)NC(c1ccccc1)c1cc([N+](=O)[O-])c2cccnc2c1O (stereo not drawn) | -0.23
2 | Nc1[nH]c(N=NC(=O)c2ccccc2O)c2ccccc12 | -1.36
3 | COc1cc(-c2n[nH]c(=S)n2-c2cccc(C(F)(F)F)c2)cc(OC)c1OC | -0.46
4 | O=C(CCCN1C(=O)/C(=C/c2ccc3c(c2)OCO3)SC1=S)Nc1ccc(C(=O)O)cc1 | -1.62
5 | CN1CCN(NC(=O)CN2C(=O)/C(=C/c3ccccc3Cl)SC2=S)CC1 | 0.15
6 | CCOC(=O)c1ccc(Nc2c(CC)c(C)nc3ncnn23)cc1 | -0.18
7 | COc1ccccc1N1CCN(C(=O)CCCn2c(=O)[nH]c3ccsc3c2=O)CC1 | -0.55
8 | O=C1CCCC2=C1C1(CCCCC1)N=C(Nc1nc3ccccc3s1)N2 | -0.46
9 | O=C(O)c1cccc2c1/C(=N/O)c1ccccc1-2 | -1.51
10 | O=C(COC(=O)c1ccc([N+](=O)[O-])cc1)Nc1cccnc1Cl | 2.51
11 | C[n+]1c(/C=C/c2ccc(O)cc2)ccc2ccccc21 | -0.74
12 | COc1cc(C=NO)nc(-c2ccccn2)c1 | -15.2
13 | O=[N+]([O-])c1cccc(C=Nc2cc3c(cc2Br)OCCO3)c1 | 0.23
14 | CCOc1ccccc1CNC(=O)c1ccc2c(c1)N(CC)CCS2 | -6.06
15 | Clc1ccc(-c2nnc(N3CCCC3)nn2)cc1 | 1.97
16 | CCCS(=O)(=O)n1nc(-c2ccccc2)cc1N | 1.16
17 | O=C(Nc1ccc(N2CCOCC2)cc1)Nc1ccc(Cl)c(Cl)c1 | -14.1
18 | Nc1nc(Nc2ccccc2)nc(NCc2ccco2)c1[N+](=O)[O-] | -3.58
19 | O=C1CC(c2ccccc2)Cc2nc(NCc3ccco3)ncc21 (stereo not drawn) | 13.9
20 | C=CC[n+]1c(/C=C2\C=Cc3cc(C)ccc3N2CC)ccc2ccccc21 | -1.51
21 | O=C1C(=C(c2ccccc2)c2ccccc2)Nc2ccccc21 | 4.26
22 | O=C(CN1CCN(S(=O)(=O)c2ccccc2)CC1)Nc1ccc(N2CCOCC2)cc1 | 0.12
23 | O=S(=O)(c1cccs1)N1CCN(CC(O)COc2cc(Cl)ccc2Cl)CC1 (stereo not drawn) | -12.7
24 | O=C(CCc1ccccc1)Nc1cc2c(cc1Cl)OCCO2 | 3.94

Row | SMILES | inhibition [%]
25 | O=C(COC(=O)[C@H](Cc1c[nH]c2ccccc12)NC(=O)c1cccs1)NCc1ccccc1 | 4.26
26 | O=C(Nc1ccccc1C(=O)NCc1cccnc1)c1ccc(Cl)cc1Cl | -1.04
27 | c1ccc(Cn2nnc3c(N4CCCCCC4)ncnc32)cc1 | 0
28 | CCOC(=O)N1CCN(c2cc(=O)n(-c3ccc(C)cc3)c(=O)[nH]2)CC1 | 0.45
29 | O=C1C(Nc2ccc(O)cc2)=C/C(=N/S(=O)(=O)c2cccs2)c2ccccc21 | -5.8
30 | O=C(NC(=S)NNC(=O)c1cnccn1)c1ccc(Cl)cc1 | -2.73
31 | O=C1CSC(=S)N1N=Cc1ccccc1O | -1.49
32 | O=C(Nc1cccc(Cl)c1)c1cc(N=Nc2ccc([N+](=O)[O-])cc2Cl)ccc1O | -2.11
33 | CC(=O)N1CCC(N(CCCOC(C)C)C(=O)Nc2ccc(Cl)cc2)CC1 | 0.58
34 | CCOC(=O)c1c(C2CC2)csc1NC(=O)COC(=O)c1ccc[n+]([O-])c1 | -0.55
35 | COCc1cc(=O)[nH]c(Nc2nc3ccccc3o2)n1 | 0.12
36 | O=[N+]([O-])c1ccc(O)c(/C=N/Nc2nn[nH]n2)c1 | -2.43
37 | Cc1ccc(C(=O)Nc2nc(-c3ccccn3)cs2)o1 | -1.74
38 | COc1ccc(CC(=O)N2N=C(C)CC2(O)c2cccnc2)cc1OC (stereo not drawn) | 0.64
39 | CCOc1ccc(OCCOCCn2ccnc2)cc1 | 1.34
40 | Cc1ccc(S(=O)(=O)N2CCN(C(=O)c3ccc(N4CCCC4)c([N+](=O)[O-])c3)CC2)cc1 | -1.55
41 | COc1ccc(CNC(=O)Cn2ccc([N+](=O)[O-])n2)cc1OC | 1.93
42 | CCN(C(C)=O)c1cnc(C=NNC(N)=S)c2ccccc12 | -5.03
43 | Cc1cc2ncn(C(=O)c3c(-c4ccccc4Cl)noc3C)c2cc1C | 0.59
44 | Oc1c(C(Nc2ccccn2)c2ccccn2)ccc2cccnc12 (stereo not drawn) | -3.95
45 | COc1ccc(N2CCN(CCNC(=O)Nc3ccc([N+](=O)[O-])cc3OC)CC2)cc1 | -2.3
46 | CCOc1ccc(N=Cc2c(O)cc(C)oc2=O)cc1 | -0.39
47 | CN(C)c1ccc(N=Nc2ccccc2C(=O)OCC(=O)N(C)c2ccccc2)cc1 | 1.62
48 | NC(=O)NC(=O)CC1S/C(=N/N=C2\CSC(=O)N2)NC1=O (stereo not drawn) | 0.45

Row | SMILES | inhibition [%]
49 | CC(=O)Oc1ccc(NC(=O)Cc2ccccc2)cc1 | -0.12
50 | COc1ccc2cc3c(N)nn(C(=O)Cc4ccccc4OC)c3nc2c1 | -1.82
51 | CN(C)c1ccc(CN2CC=C(c3ccc(F)cc3)CC2)cc1 | -1.04
52 | CC(NS(C)(=O)=O)C(c1cccs1)N1CCN(c2ccccc2)CC1 (stereo not drawn) | 0.3
53 | Cc1ccccc1NC(=S)N/N=C/c1ccc(O)cc1O | -5.22
54 | O=C(N/N=C/c1ccco1)Nc1ccccc1 | 0.15
55 | COc1ccc(C2C3=C(CC(C)(C)CC3=O)Oc3ncn(Cc4ccco4)c(=N)c32)cc1 (stereo not drawn) | 2.82
56 | Cc1ccccc1CNC(=O)CCC(=O)N1CCOc2ccc(Cl)cc21 | 1.35
57 | CCC(C)NC(=O)CN1C(=O)COc2ccc(S(=O)(=O)N3CCOCC3)cc21 (stereo not drawn) | 0.81
58 | CS(=O)(=O)N1CCC(Oc2cccc(C(=O)NCCCC3CCCC3)c2)CC1 | -2.3
59 | CC(/C=C/c1ccccc1)=N\NC(=O)Cn1nc(C)cc1C | 0
60 | O=C(Cn1c(=O)c(C(F)(F)F)nc2ccccc21)N1CCC2(CC1)OCCO2 | 1.56
61 | Cc1cccn2c(=O)c(C=C(C#N)C#N)c(N3CCN(c4ccccc4)CC3)nc12 | 0.28
62 | CCCCN1C(=O)NC2NC(=O)NC21 (stereo not drawn) | -2.02
63 | CC(C)C(C(=O)Nc1ccccc1F)N1C(=O)c2ccccc2C1=O (stereo not drawn) | 0.58
64 | O=C(Nc1ccccc1)c1ccc[n+](Cc2ccc([N+](=O)[O-])cc2)c1 | 2.67
65 | O=C1C(NS(=O)(=O)c2cccs2)=C(N2CCN(c3ccccc3)CC2)C(=O)c2ccccc21 | -2.3
66 | Fc1cccc(Nc2ncnc3c2cnn3-c2ccccc2)c1 | -16
67 | O=C1c2ccccc2C(=O)c2c1cccc2N1CCOCC1 | -0.45
68 | O=C(N/N=C/C1C(=O)NC(=S)N(c2ccccc2)C1=O)c1cc(Br)c(O)c(Br)c1 (stereo not drawn) | -1.19
69 | CCOC(=O)c1sc(NC(=O)c2ccc3ncsc3c2)nc1C | 4.13
70 | O=[N+]([O-])c1cc(Br)c2nsnc2c1N1CCOCC1 | 4.84
71 | CCOC(=O)CC(NS(=O)(=O)c1ccc(NC(C)=O)cc1)c1ccc(OCC)cc1 (stereo not drawn) | 2.13
72 | CN(C)c1ccc(C=c2c3ccccc3n3c2c2c([n+]3C)CCCC2)cc1 | -4.87

Row | SMILES | inhibition [%]
73 | O=C(NC1CC1)C(=O)c1c(-c2ccccc2)[nH]c2ccccc12 | 10.5
74 | Cc1nn(Cc2ccccc2)c(C)c1N | 0.83
75 | S=c1sscc1-c1ccccc1 | -0.7
76 | COc1ccc(/C=C/C(=O)OCC(=O)NCCc2ccccc2)c(OC)c1 | 1.74
77 | COc1ccc(S(=O)(=O)N2CCOCC2)cc1NC(=O)CN1CCN(C)CC1 | 1.93
78 | COc1ccc(CSC2=NCCN2)cc1Cl | 4.9
79 | C=CCn1c(N)c(C(=O)NCCC2=CCCCC2)sc1=S | 0.45
80 | O=C(CN1C(=O)c2cccc3cccc(c23)C1=O)N1CCN(Cc2ccc3c(c2)OCO3)CC1 | 0.12
81 | CCCn1nc([N+](=O)[O-])c(C(C#N)c2nc3ccccc3s2)c(Cl)c1=O (stereo not drawn) | -5.69
82 | Cc1c(N2C(=O)/C(=C/c3ccccc3)SC2=S)c(=O)n(-c2ccccc2)n1C | 0.64
83 | O=C(NCCN1CCOCC1)c1cc2sccc2n1Cc1ccc(Cl)cc1 | -1.06
84 | CCOC(=O)CCSCC(=O)Nc1nnc(C)s1 | -0.12
85 | O=C(CSc1ccccc1)Nc1nnc(/C=C/c2ccccc2)s1 | -1.63
86 | Cc1nc(CNS(=O)(=O)c2ccc3ccccc3c2)cs1 | 1.86
87 | CCc1nccn1C(=O)c1cnn2c(C(F)F)cc(-c3ccc(C)cc3)nc12 | -2.08
88 | Cc1c(N/N=C(\C#N)C(=O)c2ccccc2)c(=O)n(-c2ccccc2)n1C | -2.12
89 | COc1ccc2sc(NC(=O)c3ccco3)nc2c1 | 0.7
90 | CCCc1ccc2oc(C(=O)NCc3nnc(C)o3)c(C)c2c1 | -4.06
91 | O=C(N/N=C/c1cc(Br)c(O)c(Br)c1O)c1cccnc1 | -4.64
92 | CCn1c(C(C)NC(=O)c2cccc(C)c2)nc2ccccc21 (stereo not drawn) | 2.67
93 | COc1ccc(C(CCNCc2ccc(N(C)C)cc2)C(C)C)cc1 (stereo not drawn) | -5.42
